Laboratory results reported in PubChem BioAssay (EPA / NIEHS).
“And” between values parts separate entries of the source, which are not always exact repeats. Identical values can stand only once. Records with an inconclusive call do not appear. Where a structure was tested more than once in an assay, its records may differ in their call. The source made the active and inactive calls. Rule for the calls: active = hit-call score of the fitted dose curve at least 0.9, where 1 is the maximum; inconclusive = response in the unintended direction; inactive = score below 0.9.

assay: TOX21_p53_BLA_p3_viability: Viability Assessment in the Tox21 HCT-116 p53 Agonism Beta-lactamase Assay, Phase 3 (AID 2283593);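 note: cells exposed to compound for 16 h before reading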
Text: TOX21_p53_BLA_p3 is a cell-based, single-readout assay that uses HCT116, a human intestinal cell line, […] in a 1536-well plate.TOX21_p53_BLA_p3_viability is an assay readout measuring cellular ATP content and detected with CellTiter-Glo Luciferase-coupled ATP quantitation.TOX21_p53_BLA_p3_viability used a type of viability reporter where loss-of-signal activity can be used to understand changes in the cell viability. Furthermore, this assay endpoint can be referred to as a secondary readout, because this assay has produced multiple assay endpoints where this one serves a viability function. To generalize the intended target to other relatable targets, this assay endpoint is annotated to the cell cycle intended target family, where the subfamily is cytotoxicity.
Thawing Method: Place 14 mL of pre-warmed thaw medium into a 15 mL of conical tub. Remove the vial of cells to be thawed from liquid nitrogen and thaw rapidly by placing at 37C in a water bath with gentle agitation for 1-2 minutes. Decontaminate the vial by wiping with 70% ethanol before opening in a biological safety cabinet. Transfer the vial contents drop-wise into 14 mL of thaw medium in a sterile 15-mL conical tub. Centrifuge cells at 900 rpm for 4 minutes and resuspend in thaw medium. Transfer contents to the T75 tissue culture flask containing Thaw Medium and place flask in a humidified 37C/5% CO2 incubator. Switch to growth medium at first passage.Propagation Method: Aspirate medium, rinse once in DPBS, add 0.25% Trypsin/EDTA and swirl to coat the cell evenly. Add an equal volume of Growth Medium to inactivate Trypsin after 2-3 minutes incubation at 37C. Centrifuge cells at 900 rpm for 4 minutes and resuspend in growth medium. Cell should be passage or fed at least twice a week.Assay Protocol: Harvest cells from culture in growth medium and resuspend in assay medium. 2.2 Dispense 4000 cells/5 uL/well into 1536-well black/clear bottom plates using a Multidrop dispenser. After the cells were incubated at 37C for 5 hours, 23 nL of compounds dissolved in DMSO were transferred to the assay plate by a PinTool resulting in a 217-fold dilution. Incubate the plates for 16 hours at 37C, 5% CO2. Add 1 uL of 6X LiveBLAzer FRET B/G (CCF4-AM) Substrate Mixture to each well using a BioRAPTR dispenser and incubate the plates at room temperature for 2 hours. Measure fluorescence intensity at 460 and 530 nm emission and 405 nm excitation by an Envision detector. Data is expressed as the ratio of 460nm/530nm emissions. Add 4 uL of Cell-titer Glo to each well using BioRAPTR and incubate the plates at room temperature for […]. For cell viability readout that measures cytotoxicity, 4 ul/well of CellTiter-Glo reagent was added into the assay plates using a Flying Reagent Dispenser. After 30 min incubation at room temperature, the luminescence intensity in the plates was measured using a ViewLux plate reader.

Row | SMILES | outcome | AC50
1 | CC(C)[C@H]1CC[C@@H](C)CC1=O | inactive | 
2 | Cc1ccc(C=O)s1 | inactive | 
3 | C=C[Si](OCC)(OCC)OCC | inactive | 
4 | O=C1OC2(c3cc(Br)c(O)c(Br)c3Oc3c2cc(Br)c(O)c3Br)c2c(Cl)c(Cl)c(Cl)c(Cl)c21 |  | 48.3 µM (active) and 20.9 µM (active)
5 | CC(=O)OCC=Cc1ccccc1 | inactive | 
6 | CC(C)(N)CO | inactive | 
7 | COCCOCCOCCOCCOCCO | inactive | 
8 | CC(C)(C#N)c1cc(Cn2cncn2)cc(C(C)(C)C#N)c1 | inactive | 
9 | CC(=O)C(=O)O | inactive | 
10 | CCc1ccc(C=O)cc1 | inactive | 
11 | CSc1nc(NC2CC2)nc(NC(C)(C)C)n1 | inactive | 
12 | Cc1ccccc1C=O | inactive | 
13 | CC(C)OP(=O)(CP(=O)(OC(C)C)OC(C)C)OC(C)C | inactive | 
14 | O=Nc1ccc(Nc2ccccc2)cc1 | inactive | 67 µM (active)
15 | Cc1ccc(O)c(C(C)(C)C)c1 | inactive | 36.7 µM (active)
16 | CCCCNC(=O)NS(=O)(=O)c1ccc(C)cc1 | inactive | 
17 | O=C(O)c1ccc(C(=O)O)cc1 | inactive | 
18 | OCCN1CCNCC1 |  | 82.8 µM (active)
19 | CCOC(=S)SSC(=S)OCC | inactive | 

Row | SMILES | outcome | AC50
20 | COC(C)CCO (stereo not given) | inactive | 
21 | CCCCCOC(=O)CCC | inactive | 
22 | Nc1cc(Cl)c(O)c(Cl)c1 | inactive | 
23 | COCCCOc1ccnc(CS(=O)c2nc3ccccc3[nH]2)c1C (stereo not given) | inactive | 
24 | CCCCCCCCCCCCN |  | 80.4 µM (active) and 66.7 µM (active)
25 | O=C(O)c1cccc(C(F)(F)F)c1 | inactive | 
26 | NCCCCCCN | inactive | 
27 | O=C(Cl)c1cccc(C(=O)Cl)c1 | inactive | 
28 | Cc1ccc2ccccc2n1 | inactive | 
29 | COC(=O)Cc1cccc2ccccc12 | inactive | 
30 | CC(=O)OCCOC(C)=O | inactive | 
31 | CN1[C@@H]2CC(OC(=O)[C@H](CO)c3ccccc3)C[C@H]1[C@@H]1O[C@@H]12 (stereo not given in full) | inactive | 
32 | CC1CC(OC(=O)c2ccccc2O)CC(C)(C)C1 (stereo not given) | inactive | 22.5 µM (active)
33 | O=C(O)c1cccc([N+](=O)[O-])c1 | inactive | 
34 | Sc1nc(S)nc(S)n1 | inactive | 
35 | O=[N+]([O-])c1cc(C(F)(F)F)ccc1Cl | inactive | 
36 | CCCCCCCCCCCCN(CCCCCCCCCCCC)CCCCCCCCCCCC | inactive | 
37 | CCO[Si](CCCS)(OCC)OCC | inactive | 
